# Experimental data from the supplement of paper PMC11417369.
# ± gives the standard deviation of the averaged measurements. Whole data set: some 25,000 sequences, median “ln(normalized median fluorescence intensity)” near 8.6, cut for the highest 2% near 10. The entries come from a sample that favours the highest values as a whole.
# System: PfAP2-EXP AP2 domain (GST-tagged)
# Experiment: gcPBM binding intensity (ln(normalized median fluorescence intensity)); higher = stronger DNA binding
# Method in brief: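 Each value is the highest Masliner-normalised natural-log median intensity across replicate spots of either orientation of a probe. The probes were primer-extended double-stranded 36-bp intergenic genomic sequences on an Agilent 4 × 180k array, alongside negative controls, exposed for 1 h to GST-tagged P. falciparum DNA-binding domains expressed in E. coli. Bound protein was picked up with Alexa488 anti-GST antibody and scanned at 488 nm.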
row,Sequence,gcPBM binding intensity (ln)
1,GGGGACGCGGGTGGGGGTACTCACACTATGCAAAAT [XGTACX_site7745],10.3 ± 0.4
2,ATTTGTATATATTAATGTACACACATGCGTATGTTC [XGTACX_site7579],8.73 ± 0.41
3,ATATATATATATGCATGTACATATATTTGTTATATC [XGTACX_site3197],9.82 ± 0.45
4,ACTAATTACTATAAAACACACATATATATATATATA [CACACA_site2591],10.2 ± 0.29
5,TTTTTTTTTTTTGAAGTGCATTACTTTTTTTGTATT [GTGCAC_site9811],8.5 ± 0.23
6,AGCTCTCAAAATTATTCACACGTGTCCTGTTATATA [CACACA_site5415],9.26 ± 0.47
7,AAAATACAATTTCTAGCACACAAAATATTATTATAA [CACACA_site9056],8.34 ± 0.37
8,TATATTTATAGACACACACACAAAAAAAAAAAAAAA [CACACA_site6818],8.37 ± 0.31
9,AAAATTAATAAATAAACACACATATTTATATTTATA [CACACA_site7266],8.03 ± 0.41
10,TATGTGAAATAAGGATGTACAATTTTGATTTCCCCA [XGTACX_site8389],8.86 ± 0.52
11,AACATATAAATAAACTGTACATATATATATATATAT [XGTACX_site1056],10.1 ± 0.39
12,GCATATATCAAATATCGTACATTTTTTAAATTAAAA [XGTACX_site3994],8.42 ± 0.47
13,GTATGTTTGTTATGCACACAAATGCATCTTATTTCC [CACACA_site2690],8.96 ± 0.28
14,AAAAAAAAAAAATACACACACATATATATATATATA [CACACA_site2224],10.2 ± 0.23
15,AAAAAAAAAAAAAACACACACATATATATATATATA [CACACA_site1891],10.2 ± 0.3
16,GTAAGAAACAGACACACACACATATATATATATATA [CACACA_site794],10.2 ± 0.24
17,ACATTCACAAAATTTTGTACACATATATATATATAT [XGTACX_site3518],10 ± 0.26
18,ATAAATATAGGACACACACACATATTATATATATAT [CACACA_site5658],9.65 ± 0.12
19,TTGTGTTATCACACGAAGGGGATAAGACATAAATGT [TGCATGCA_negctrl_site368],8.49 ± 0.49
20,TATATATATAAACACACACACATATATATATATATA [CACACA_site4584],10.1 ± 0.35
21,AAATAAAAATTACAAGCATGCATTTTCCTATTTGCA [TGCATGCA_site861],8.56 ± 0.46
22,TTTGAGATGTGGTGTACACAAAATTAGGTACACATC [CACACA_site5773],8.92 ± 0.33
23,TAATTTTTTTTAATAACACACATATAAATATAAATA [CACACA_site6521],8.17 ± 0.45
24,TATAAATAGAGGAAGCGTACATATATATATATATAT [XGTACX_site4993],10.1 ± 0.37
